# In publication PMC7862700, “An all-to-all approach to the identification of sequence-specific readers for epigenetic DNA modifications on cytosine”:
# What was measured:
# Test in all cases: DAPPL (digital affinity profiling via proximity ligation, sequencing); 10 mM Tris-HCl pH 7.5, 50 mM NaCl, 1 mM DTT, 4% glycerol, room temperature, 30 min; GST-TFs on glutathione beads, 16-mer random dsDNA library, 0.1% formaldehyde crosslink after washing; high values mean tight binding
# [1] = target: T1, FLI1 (Homo sapiens, UniProt Q01543 1-452); details: protein: recombinant; tags: N-terminal GST; dsDNA, one strand shown
# T1 sequence: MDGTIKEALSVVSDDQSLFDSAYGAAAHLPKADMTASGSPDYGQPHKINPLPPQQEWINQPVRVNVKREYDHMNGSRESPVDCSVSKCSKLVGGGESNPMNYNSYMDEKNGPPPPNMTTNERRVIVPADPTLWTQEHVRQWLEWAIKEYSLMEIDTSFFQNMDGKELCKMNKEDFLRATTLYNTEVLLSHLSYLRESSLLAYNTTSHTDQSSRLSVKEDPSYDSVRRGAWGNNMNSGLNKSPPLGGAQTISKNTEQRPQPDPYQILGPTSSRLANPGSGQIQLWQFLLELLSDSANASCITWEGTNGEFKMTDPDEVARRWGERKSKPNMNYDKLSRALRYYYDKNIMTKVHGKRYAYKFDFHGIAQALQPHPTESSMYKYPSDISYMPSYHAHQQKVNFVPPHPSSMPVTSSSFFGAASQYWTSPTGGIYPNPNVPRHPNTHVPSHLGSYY
# How it was run: (§1)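 Pools of DNA-barcoded human transcription factors, expressed in yeast as GST fusions on glutathione beads and combined with a tag-only sample, were incubated with 200 nmole of a 16-mer random double-stranded DNA library. Incubation took 30 min at room temperature in Tris/NaCl/DTT/glycerol buffer and was followed by washing, 0.1% formaldehyde crosslinking, proximity ligation (BsaI/T4 ligase, 1 h, 37 °C), PCR amplification and sequencing on an Illumina NextSeq500. Binding signal is the ratio of a hexamer's read frequency for a factor to its frequency for the tag-only sample.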
# [2] = target: T2, ELK1 (Homo sapiens, UniProt P19419 1-428); details: protein: recombinant; tags: N-terminal GST; dsDNA, one strand shown
# T2 sequence: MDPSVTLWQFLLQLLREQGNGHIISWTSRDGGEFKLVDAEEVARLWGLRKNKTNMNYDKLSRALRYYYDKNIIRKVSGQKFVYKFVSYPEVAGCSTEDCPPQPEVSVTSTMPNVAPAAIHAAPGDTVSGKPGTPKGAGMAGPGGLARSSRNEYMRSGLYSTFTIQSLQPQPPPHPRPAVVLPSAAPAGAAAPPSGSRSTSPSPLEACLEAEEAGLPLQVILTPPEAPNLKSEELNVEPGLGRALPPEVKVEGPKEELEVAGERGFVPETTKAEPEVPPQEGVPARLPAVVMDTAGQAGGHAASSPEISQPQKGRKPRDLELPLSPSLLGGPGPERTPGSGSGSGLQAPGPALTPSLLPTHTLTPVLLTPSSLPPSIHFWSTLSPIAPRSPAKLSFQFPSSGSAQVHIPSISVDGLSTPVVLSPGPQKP
# How it was run: as §1
# [3] = target: T3, GABPA (Homo sapiens, UniProt Q06546 1-454); details: protein: recombinant; tags: N-terminal GST; dsDNA, one strand shown
# T3 sequence: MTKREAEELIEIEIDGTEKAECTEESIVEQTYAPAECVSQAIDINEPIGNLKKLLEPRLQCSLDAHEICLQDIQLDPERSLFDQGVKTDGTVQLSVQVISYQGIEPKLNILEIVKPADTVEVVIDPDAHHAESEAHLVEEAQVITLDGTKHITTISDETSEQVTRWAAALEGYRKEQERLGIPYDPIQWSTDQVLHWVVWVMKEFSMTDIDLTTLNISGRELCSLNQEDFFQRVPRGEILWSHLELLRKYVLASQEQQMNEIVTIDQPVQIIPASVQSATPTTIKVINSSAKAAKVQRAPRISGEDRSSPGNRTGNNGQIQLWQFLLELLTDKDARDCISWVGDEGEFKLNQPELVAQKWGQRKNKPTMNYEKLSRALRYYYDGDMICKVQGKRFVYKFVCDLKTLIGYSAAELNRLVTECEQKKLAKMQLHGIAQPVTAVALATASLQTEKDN
# How it was run: as §1
# [4] = target: T4, ERG (Homo sapiens, UniProt P11308 1-479); details: protein: recombinant; tags: N-terminal GST; dsDNA, one strand shown
# T4 sequence: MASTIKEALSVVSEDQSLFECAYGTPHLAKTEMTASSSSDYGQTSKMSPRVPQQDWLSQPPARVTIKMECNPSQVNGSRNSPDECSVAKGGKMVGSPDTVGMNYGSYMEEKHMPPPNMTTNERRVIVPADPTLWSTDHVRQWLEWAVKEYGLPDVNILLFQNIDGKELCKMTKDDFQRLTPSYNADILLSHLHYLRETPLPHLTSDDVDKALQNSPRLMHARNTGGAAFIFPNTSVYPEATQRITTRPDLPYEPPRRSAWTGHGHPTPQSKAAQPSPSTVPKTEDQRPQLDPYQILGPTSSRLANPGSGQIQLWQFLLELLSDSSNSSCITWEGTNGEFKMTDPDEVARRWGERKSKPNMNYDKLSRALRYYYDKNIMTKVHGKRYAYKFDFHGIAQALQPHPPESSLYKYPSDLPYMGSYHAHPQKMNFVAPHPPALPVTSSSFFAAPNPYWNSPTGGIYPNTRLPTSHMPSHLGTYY
# How it was run: as §1
# [5] = target: ELF1 (Homo sapiens, UniProt P32519 1-619); details: protein: recombinant; tags: N-terminal GST; dsDNA, one strand shown
# ELF1, sequence (P32519 whole entry): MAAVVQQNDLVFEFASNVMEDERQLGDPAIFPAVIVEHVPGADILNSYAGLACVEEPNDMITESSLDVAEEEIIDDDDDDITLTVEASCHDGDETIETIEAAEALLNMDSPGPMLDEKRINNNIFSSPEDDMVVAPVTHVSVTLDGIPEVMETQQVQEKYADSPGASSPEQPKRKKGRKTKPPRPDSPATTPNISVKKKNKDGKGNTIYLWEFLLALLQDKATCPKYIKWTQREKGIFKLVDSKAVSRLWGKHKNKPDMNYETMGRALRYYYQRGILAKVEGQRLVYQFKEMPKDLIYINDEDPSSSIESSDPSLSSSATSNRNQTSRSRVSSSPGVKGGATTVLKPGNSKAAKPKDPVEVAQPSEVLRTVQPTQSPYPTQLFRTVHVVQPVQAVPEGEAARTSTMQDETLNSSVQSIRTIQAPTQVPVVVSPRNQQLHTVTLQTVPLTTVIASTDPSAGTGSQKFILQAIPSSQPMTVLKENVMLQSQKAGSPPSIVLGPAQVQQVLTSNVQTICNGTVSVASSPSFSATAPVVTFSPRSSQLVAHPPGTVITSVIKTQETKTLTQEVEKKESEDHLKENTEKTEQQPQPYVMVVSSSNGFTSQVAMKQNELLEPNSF
# How it was run: as §1
# [6] = target: T5, EHF (Homo sapiens, UniProt Q9NZC4 1-300); details: protein: recombinant; tags: N-terminal GST; dsDNA, one strand shown
# T5 sequence: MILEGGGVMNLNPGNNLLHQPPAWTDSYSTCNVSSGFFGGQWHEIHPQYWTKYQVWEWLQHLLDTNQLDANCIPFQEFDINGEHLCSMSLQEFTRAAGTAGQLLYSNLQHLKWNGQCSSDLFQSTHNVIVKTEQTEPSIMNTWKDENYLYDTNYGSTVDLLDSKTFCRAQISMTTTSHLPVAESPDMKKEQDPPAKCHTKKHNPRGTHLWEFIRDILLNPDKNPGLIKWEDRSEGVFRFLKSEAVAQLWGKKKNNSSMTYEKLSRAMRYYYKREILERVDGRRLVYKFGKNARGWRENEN
# How it was run: as §1
# [7] = target: SPI1 (Homo sapiens, UniProt P17947 1-270); details: protein: recombinant; tags: N-terminal GST; dsDNA, one strand shown
# How it was run: as §1
# [8] = target: SPIB (Homo sapiens, UniProt Q01892 1-262); details: protein: recombinant; tags: N-terminal GST; dsDNA, one strand shown
# SPIB, sequence (Q01892 whole entry): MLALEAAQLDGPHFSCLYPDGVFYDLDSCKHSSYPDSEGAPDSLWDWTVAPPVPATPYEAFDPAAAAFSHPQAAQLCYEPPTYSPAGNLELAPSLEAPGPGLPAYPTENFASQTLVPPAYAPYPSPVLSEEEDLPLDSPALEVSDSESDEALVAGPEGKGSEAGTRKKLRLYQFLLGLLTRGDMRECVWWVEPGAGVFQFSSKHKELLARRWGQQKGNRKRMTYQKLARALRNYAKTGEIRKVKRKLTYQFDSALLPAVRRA
# How it was run: as §1
# [9] = target: T6, ELK3 (Homo sapiens, UniProt P41970 1-407); details: protein: recombinant; tags: N-terminal GST; dsDNA, one strand shown
# T6 sequence: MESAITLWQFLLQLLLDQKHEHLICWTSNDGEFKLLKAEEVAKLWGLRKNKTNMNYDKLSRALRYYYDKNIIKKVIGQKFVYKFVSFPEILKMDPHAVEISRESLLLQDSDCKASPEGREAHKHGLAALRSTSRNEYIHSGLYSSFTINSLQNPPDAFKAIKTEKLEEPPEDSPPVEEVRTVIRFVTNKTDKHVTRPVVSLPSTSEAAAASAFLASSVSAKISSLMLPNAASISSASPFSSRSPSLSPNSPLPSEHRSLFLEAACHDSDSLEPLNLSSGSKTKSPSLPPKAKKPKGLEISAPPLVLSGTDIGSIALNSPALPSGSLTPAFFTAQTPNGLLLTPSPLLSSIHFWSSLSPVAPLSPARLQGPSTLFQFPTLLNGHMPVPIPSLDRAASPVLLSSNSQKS
# How it was run: as §1
# [10] = target: T7, FEV (Homo sapiens, UniProt Q99581 1-238); details: protein: recombinant; tags: N-terminal GST; dsDNA, one strand shown
# T7 sequence: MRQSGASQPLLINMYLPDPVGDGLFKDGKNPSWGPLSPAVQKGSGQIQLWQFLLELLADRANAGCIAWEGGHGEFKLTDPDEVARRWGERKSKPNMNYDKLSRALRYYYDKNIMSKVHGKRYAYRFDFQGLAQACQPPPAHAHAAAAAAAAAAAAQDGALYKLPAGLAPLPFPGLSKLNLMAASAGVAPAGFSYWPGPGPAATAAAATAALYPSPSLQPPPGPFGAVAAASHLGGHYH
# How it was run: as §1
# [11] = target: ETV5 (Homo sapiens, UniProt P41161 1-510); details: protein: recombinant; tags: N-terminal GST; dsDNA, one strand shown
# ETV5, sequence (P41161 whole entry): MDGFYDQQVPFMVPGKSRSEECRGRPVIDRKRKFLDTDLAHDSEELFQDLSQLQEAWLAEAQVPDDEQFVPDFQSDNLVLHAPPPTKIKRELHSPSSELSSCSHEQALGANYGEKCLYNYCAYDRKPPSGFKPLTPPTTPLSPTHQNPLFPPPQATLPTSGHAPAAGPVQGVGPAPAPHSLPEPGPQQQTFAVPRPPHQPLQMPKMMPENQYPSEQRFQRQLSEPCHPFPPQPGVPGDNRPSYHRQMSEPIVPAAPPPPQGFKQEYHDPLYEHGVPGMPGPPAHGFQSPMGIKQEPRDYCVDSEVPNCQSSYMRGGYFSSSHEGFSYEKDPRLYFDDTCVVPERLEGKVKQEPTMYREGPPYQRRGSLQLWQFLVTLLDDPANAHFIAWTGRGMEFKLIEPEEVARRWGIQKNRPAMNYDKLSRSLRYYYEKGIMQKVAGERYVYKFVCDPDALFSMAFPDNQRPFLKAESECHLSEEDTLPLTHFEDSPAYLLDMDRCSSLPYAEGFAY
# How it was run: as §1
# [12] = target: HSF1 (Homo sapiens, UniProt Q00613 1-529); details: protein: recombinant; tags: N-terminal GST; chain copies: 3; dsDNA, one strand shown
# HSF1, sequence (Q00613 whole entry): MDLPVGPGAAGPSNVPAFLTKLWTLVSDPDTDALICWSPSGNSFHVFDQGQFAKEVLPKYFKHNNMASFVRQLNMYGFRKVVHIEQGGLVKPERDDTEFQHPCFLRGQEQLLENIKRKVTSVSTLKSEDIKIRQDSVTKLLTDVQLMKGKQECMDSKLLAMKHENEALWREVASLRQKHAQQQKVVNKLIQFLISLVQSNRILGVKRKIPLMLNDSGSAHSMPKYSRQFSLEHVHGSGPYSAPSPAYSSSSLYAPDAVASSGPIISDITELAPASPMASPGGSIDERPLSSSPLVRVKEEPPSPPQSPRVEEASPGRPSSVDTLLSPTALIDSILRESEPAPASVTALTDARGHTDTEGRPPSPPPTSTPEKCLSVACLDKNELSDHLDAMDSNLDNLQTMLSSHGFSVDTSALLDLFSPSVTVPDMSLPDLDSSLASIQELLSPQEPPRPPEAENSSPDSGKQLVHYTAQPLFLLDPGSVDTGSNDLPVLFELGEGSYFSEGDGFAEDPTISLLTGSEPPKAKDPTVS
# How it was run: as §1
# [13] = target: T8, SPIC (Homo sapiens, UniProt Q8N5J4 1-248); details: protein: recombinant; tags: N-terminal GST; dsDNA, one strand shown
# T8 sequence: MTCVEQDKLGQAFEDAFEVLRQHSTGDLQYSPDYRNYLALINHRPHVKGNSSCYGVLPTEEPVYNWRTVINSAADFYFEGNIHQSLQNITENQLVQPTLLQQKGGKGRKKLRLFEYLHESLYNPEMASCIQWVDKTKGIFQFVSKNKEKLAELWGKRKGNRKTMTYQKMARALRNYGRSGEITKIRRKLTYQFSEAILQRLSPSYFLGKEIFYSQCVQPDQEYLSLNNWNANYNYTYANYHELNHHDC
# How it was run: as §1
# [14] = target: ELF4 (Homo sapiens, UniProt Q99607 1-663); details: protein: recombinant; tags: N-terminal GST; dsDNA, one strand shown
# ELF4, sequence (Q99607 whole entry): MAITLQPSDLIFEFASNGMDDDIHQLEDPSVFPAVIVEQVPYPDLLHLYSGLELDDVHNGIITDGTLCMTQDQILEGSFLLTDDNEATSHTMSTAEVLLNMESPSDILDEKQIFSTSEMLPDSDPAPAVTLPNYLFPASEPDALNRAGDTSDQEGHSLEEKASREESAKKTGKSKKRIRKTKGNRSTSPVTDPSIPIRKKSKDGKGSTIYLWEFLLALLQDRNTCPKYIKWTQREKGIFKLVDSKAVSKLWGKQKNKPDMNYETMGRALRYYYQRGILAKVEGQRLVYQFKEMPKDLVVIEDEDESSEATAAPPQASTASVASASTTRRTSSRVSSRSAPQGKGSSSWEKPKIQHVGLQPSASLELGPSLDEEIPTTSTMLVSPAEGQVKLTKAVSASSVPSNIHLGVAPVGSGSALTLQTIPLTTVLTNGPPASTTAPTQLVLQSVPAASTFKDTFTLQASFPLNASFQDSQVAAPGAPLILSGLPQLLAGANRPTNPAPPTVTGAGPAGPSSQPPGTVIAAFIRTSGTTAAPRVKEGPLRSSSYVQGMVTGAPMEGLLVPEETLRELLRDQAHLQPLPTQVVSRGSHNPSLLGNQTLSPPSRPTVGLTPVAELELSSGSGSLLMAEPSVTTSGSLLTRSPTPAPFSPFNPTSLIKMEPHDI
# How it was run: as §1
# [15] = target: T9, ELK4 (Homo sapiens, UniProt P28324-2 1-405); details: protein: recombinant; tags: N-terminal GST; dsDNA, one strand shown
# T9 sequence: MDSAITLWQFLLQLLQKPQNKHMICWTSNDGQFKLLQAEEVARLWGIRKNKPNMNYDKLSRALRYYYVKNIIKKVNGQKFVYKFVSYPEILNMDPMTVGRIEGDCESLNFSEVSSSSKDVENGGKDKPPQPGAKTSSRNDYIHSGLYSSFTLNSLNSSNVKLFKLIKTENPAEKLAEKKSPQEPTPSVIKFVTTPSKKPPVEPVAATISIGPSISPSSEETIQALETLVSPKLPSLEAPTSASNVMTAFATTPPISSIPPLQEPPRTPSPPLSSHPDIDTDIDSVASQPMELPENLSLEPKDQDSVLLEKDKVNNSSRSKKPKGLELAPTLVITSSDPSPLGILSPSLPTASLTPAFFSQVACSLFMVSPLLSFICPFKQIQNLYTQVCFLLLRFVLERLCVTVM
# How it was run: as §1
# [16] = target: T10, ETV2 (Homo sapiens, UniProt O00321 1-342); details: protein: recombinant; tags: N-terminal GST; dsDNA, one strand shown
# T10 sequence: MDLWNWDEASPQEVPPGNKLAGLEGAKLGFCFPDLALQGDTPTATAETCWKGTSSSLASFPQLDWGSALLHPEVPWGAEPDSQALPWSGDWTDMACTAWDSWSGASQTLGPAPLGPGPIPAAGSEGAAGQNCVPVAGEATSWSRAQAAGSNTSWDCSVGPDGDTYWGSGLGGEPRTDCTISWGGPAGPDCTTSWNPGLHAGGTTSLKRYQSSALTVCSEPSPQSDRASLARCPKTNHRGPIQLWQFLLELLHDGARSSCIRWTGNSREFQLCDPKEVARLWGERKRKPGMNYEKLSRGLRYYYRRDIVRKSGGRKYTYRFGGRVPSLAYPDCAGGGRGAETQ
# How it was run: as §1
# [17] = target: T11, ELF3 (Homo sapiens, UniProt P78545 1-371); details: protein: recombinant; tags: N-terminal GST; dsDNA, one strand shown
# T11 sequence: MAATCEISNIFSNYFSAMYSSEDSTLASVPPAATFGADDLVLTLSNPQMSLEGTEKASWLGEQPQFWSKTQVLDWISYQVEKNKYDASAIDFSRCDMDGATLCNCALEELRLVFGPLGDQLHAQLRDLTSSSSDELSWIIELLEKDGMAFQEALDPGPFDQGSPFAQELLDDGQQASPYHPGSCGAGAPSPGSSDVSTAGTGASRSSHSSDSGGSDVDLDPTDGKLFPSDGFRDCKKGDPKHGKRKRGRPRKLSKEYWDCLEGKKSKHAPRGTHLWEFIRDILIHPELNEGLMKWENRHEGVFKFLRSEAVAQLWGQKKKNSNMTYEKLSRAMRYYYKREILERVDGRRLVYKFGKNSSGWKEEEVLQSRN
# How it was run: as §1
# [18] = target: CRX (Homo sapiens, UniProt O43186 1-299); details: protein: recombinant; tags: N-terminal GST; dsDNA, one strand shown
# CRX, sequence (O43186 whole entry): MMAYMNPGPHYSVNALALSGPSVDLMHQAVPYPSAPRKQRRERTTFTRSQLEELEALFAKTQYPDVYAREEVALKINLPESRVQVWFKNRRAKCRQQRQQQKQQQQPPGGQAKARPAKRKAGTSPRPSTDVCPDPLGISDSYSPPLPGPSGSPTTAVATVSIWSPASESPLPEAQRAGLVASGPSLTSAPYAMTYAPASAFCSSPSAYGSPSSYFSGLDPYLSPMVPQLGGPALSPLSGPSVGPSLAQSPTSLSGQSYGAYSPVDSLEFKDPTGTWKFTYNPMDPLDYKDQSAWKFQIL
# How it was run: as §1
# [19] = target: ETV1 (Homo sapiens, UniProt P50549 1-477); details: protein: recombinant; tags: N-terminal GST; dsDNA, one strand shown
# ETV1, sequence (P50549 whole entry): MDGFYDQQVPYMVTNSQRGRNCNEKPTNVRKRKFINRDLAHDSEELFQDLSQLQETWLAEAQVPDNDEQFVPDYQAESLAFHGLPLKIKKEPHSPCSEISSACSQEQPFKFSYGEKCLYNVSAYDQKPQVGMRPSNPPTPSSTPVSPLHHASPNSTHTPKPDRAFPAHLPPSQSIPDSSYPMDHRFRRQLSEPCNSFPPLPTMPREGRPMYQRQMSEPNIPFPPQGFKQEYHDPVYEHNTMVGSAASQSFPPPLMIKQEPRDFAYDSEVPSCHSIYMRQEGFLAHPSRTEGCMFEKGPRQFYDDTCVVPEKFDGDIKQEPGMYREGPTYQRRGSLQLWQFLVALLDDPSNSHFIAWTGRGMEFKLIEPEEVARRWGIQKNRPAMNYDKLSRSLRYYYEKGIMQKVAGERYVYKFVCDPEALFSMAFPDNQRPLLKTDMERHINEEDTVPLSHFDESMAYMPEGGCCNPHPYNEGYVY
# How it was run: as §1
sequence,measurement,setting,value
TAATAT,binding signal,[1],"1.36 fold enrichment (6-mer frequency, TF over GST control)"
same,binding signal,[2],"1.25 fold enrichment (6-mer frequency, TF over GST control)"
same,binding signal,[3],"1.3 fold enrichment (6-mer frequency, TF over GST control)"
same,binding signal,[4],"1.25 fold enrichment (6-mer frequency, TF over GST control)"
same,binding signal,[5],"1.27 fold enrichment (6-mer frequency, TF over GST control)"
same,binding signal,[6],"1.3 fold enrichment (6-mer frequency, TF over GST control)"
same,binding signal,[7],"1.23 fold enrichment (6-mer frequency, TF over GST control)"
same,binding signal,[8],"1.21 fold enrichment (6-mer frequency, TF over GST control)"
same,binding signal,[9],"1.33 fold enrichment (6-mer frequency, TF over GST control)"
same,binding signal,[10],"1.25 fold enrichment (6-mer frequency, TF over GST control)"
same,binding signal,[11],"1.26 fold enrichment (6-mer frequency, TF over GST control)"
same,binding signal,[12],"1.58 fold enrichment (6-mer frequency, TF over GST control)"
same,binding signal,[13],"1.16 fold enrichment (6-mer frequency, TF over GST control)"
same,binding signal,[14],"1.28 fold enrichment (6-mer frequency, TF over GST control)"
same,binding signal,[15],"1.37 fold enrichment (6-mer frequency, TF over GST control)"
same,binding signal,[16],"1.31 fold enrichment (6-mer frequency, TF over GST control)"
same,binding signal,[17],"1.25 fold enrichment (6-mer frequency, TF over GST control)"
same,binding signal,[18],"2.01 fold enrichment (6-mer frequency, TF over GST control)"
same,binding signal,[19],"1.27 fold enrichment (6-mer frequency, TF over GST control)"
